Measurements as given in PubChem BioAssay AID1159580 (chemical genetic matrix, 2015).
Hit rate of the full screen: of about 5,500 compounds, about 2,000 (36%) were called active. Another 18% or so got no clear call; they are omitted. Cut-off read from the data, not from the text of the source: active = normalized growth mostly below about 0.91 (no sharp cut-off); inconclusive = no clear call, values can overlap the other calls; inactive = mostly above about 0.92. This is one part of the list.

Assay: chemical genetic growth profiling, strain panel (AID 1159580);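 note: tested at 20 µM; growth read once vehicle control cultures reached saturation at 30 °C; 1 = growth at the plate median or of vehicle wells; lower values mean less growth of the strain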
Settings: S. cerevisiae deletion strains, growth OD

Measured: normalized growth

C#CCN(C)CCCOc1ccc(Cl)cc1Cl
inactive: locus YAL040C, strain CLN3, active compounds read low 1.01 | locus YCL061C, strain MRC1 (second series), active compounds read low 0.989 | locus YDR150W, strain NUM1, active compounds read low 0.974 | locus YDR363W, strain ESC2, active compounds read low 0.991 | locus YER002W, strain NOP16, active compounds read low 0.993 | locus YMR263W, strain SAP30, active compounds read low 1 | locus YMR307W, strain GAS1, active compounds read low 0.989 | locus YNL175C, strain NOP13, active compounds read low 1 | locus YNL197C, strain WHI3, active compounds read low 1 | locus YNL224C, strain SQS1, active compounds read low 1.01 | locus YNL322C, strain KRE1, active compounds read low 0.993 | locus YOR083W, strain WHI5 (second series), active compounds read low 0.896 | locus YPL055C, strain LGE1, active compounds read low 0.961
